Values joined by “and” are separate entries in the source; they are usually repeats but may differ in a detail not shown here. Identical values can stand only once. The source holds several records for some structures; these can differ, active in one and inactive in another. Active and inactive are the calls of the source.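 Rule for the calls, unless noted: active = compound whose remaining NAD level is above about 45 nM (limit read from the data); inactive = the rest.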

For one assay, the target named is NAD(+) hydrolase SARM1 (Homo sapiens) (UniProt Q6SZW1). Put plainly: SARM1 TIR NADase inhibitors, cell lysate, NAD-Glo luminescence (AID 1508614).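 Note: higher remaining NAD means stronger inhibition of SARM1 NADase.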 Conditions: SAM-TIR HEK293T lysate NADase, at 1 µM, stronger effect = higher value.
NAD(+) hydrolase SARM1 (Homo sapiens), sequence (Q6SZW1 whole entry, looked up): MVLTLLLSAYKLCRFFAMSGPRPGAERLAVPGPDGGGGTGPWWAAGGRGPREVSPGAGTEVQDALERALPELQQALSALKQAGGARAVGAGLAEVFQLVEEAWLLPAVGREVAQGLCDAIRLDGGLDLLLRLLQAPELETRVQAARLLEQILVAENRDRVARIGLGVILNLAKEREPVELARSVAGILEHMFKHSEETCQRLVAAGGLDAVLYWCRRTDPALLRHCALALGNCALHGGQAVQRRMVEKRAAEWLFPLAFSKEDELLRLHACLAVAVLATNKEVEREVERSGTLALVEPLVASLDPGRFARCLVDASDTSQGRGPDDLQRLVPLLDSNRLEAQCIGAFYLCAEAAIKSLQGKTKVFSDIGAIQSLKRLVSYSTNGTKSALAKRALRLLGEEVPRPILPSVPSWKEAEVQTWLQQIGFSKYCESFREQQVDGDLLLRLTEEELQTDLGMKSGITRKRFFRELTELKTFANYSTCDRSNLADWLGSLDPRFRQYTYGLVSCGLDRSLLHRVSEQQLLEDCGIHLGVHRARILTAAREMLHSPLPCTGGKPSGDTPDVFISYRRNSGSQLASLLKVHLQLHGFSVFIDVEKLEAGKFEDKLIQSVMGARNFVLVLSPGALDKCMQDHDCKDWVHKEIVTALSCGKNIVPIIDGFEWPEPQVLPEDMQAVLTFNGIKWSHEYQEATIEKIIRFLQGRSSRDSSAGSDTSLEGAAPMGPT
In the case of `CC12CC3CC(C)(C1)CC(N)(C3)C2`, the remaining NAD was 10 nM (inactive). Same read-out and setting: under `CC(=O)OCC(CCn1cnc2cnc(N)nc21)COC(C)=O` stands 10 nM (inactive); under `S=c1nc[nH]c2nc[nH]c12`, 10 nM (inactive); under `Oc1c(Cl)cc(Cl)c2cccnc12`, 10 nM (inactive). Same read-out and setting: under `CC1=NS(=O)(=O)c2cc(Cl)ccc2N1` stands 10 nM (inactive). Consider `OC(Cn1cncn1)(Cn1cncn1)c1ccc(F)cc1F`, for which the remaining NAD was 14 nM (inactive).

Consider `NCCc1ccc(O)c(O)c1`, for which the remaining NAD is 10 nM (inactive). Same read-out and setting: to `CN=C(NC#N)NCCSCc1nc[nH]c1C` belongs 10 nM (inactive).

For `COc1c(N2CCNC(C)C2)c(F)cc2c(=O)c(C(=O)O)cn(C3CC3)c12` (stereo unspecified), the remaining NAD is 10 nM (inactive).

For the compound `CC1COc2c(N3CCN(C)CC3)c(F)cc3c(=O)c(C(=O)O)cn1c23` (stereo unspecified), the remaining NAD is 10 nM (inactive). The same measure, in the same setting: to `O=C(C1CCCCC1)N1CC(=O)N2CCc3ccccc3C2C1` (stereo unspecified) belongs 10 nM (inactive). Same read-out and setting: under `CCc1cc(C(N)=S)ccn1` stands 10 nM (inactive); under `CC1=C(/C=C/C(C)=C/C=C/C(C)=C/C(=O)O)C(C)(C)CCC1`, 10 nM (inactive).

Consider `CCCCNc1cc(C(=O)O)cc(S(N)(=O)=O)c1Oc1ccccc1`, for which the remaining NAD is 10 nM (inactive).

Turning to `O=c1[nH]cnc2[nH]ncc12`, the remaining NAD is 10 nM (inactive). Same read-out and setting: under `O=C1c2c(O)ccc(O)c2C(=O)c2c(NCCNCCO)ccc(NCCNCCO)c21` stands 10 nM (inactive). Same read-out and setting: to `O=C(O)c1cc(=O)c2c(OCC(O)COc3cccc4oc(C(=O)O)cc(=O)c34)cccc2o1` belongs 10 nM (inactive); to `CC(C)C(=O)Nc1ccc([N+](=O)[O-])c(C(F)(F)F)c1`, 10 nM (inactive); to `CC(COc1ccccc1)N(CCCl)Cc1ccccc1` (stereo unspecified), 10 nM (inactive). On to `CCCc1nc2c(C)cc(-c3nc4ccccc4n3C)cc2n1Cc1ccc(-c2ccccc2C(=O)O)cc1`, for which the remaining NAD was 10 nM (inactive). On the same count and under the same terms, to `CC(=O)CC(c1ccccc1)c1c(O)c2ccccc2oc1=O` (stereo unspecified) belongs 10 nM (inactive); to `NS(=O)(=O)c1cc2c(cc1Cl)NCNS2(=O)=O`, 10 nM (inactive). The same measure, in the same setting: to `CS(=O)(=O)OCCCCOS(C)(=O)=O` belongs 10 nM (inactive).

On to `CCOC(=O)C1=C(C)NC(C)=C(C(=O)OC)C1c1cccc([N+](=O)[O-])c1` (stereo unspecified), for which the remaining NAD is 10 nM (inactive). Still for that read-out and setting: under `COc1ccccc1OCCNCC(O)COc1cccc2[nH]c3ccccc3c12` (stereo unspecified) stands 14 nM (inactive) and 10 nM (inactive); under `O=C(O)CCCc1ccccc1`, 10 nM (inactive); under `NNCCc1ccccc1`, 10 nM (inactive). Same read-out and setting: to `CC1Cc2ccccc2N1NC(=O)c1ccc(Cl)c(S(N)(=O)=O)c1` (stereo unspecified) belongs 10 nM (inactive); to `CC(C)Cc1ccc(C(C)C(=O)O)cc1` (stereo unspecified), 10 nM (inactive).

For the compound `N[C@@H]1CONC1=O`, the remaining NAD is 10 nM (inactive).

Take `CCN(Cc1ccncc1)C(=O)C(CO)c1ccccc1` (stereo unspecified): the remaining NAD is 10 nM (inactive).

As for `CCCc1cc(=O)[nH]c(=S)[nH]1`, the remaining NAD is 10 nM (inactive).

Regarding `O=C(O)c1cccnc1`, the remaining NAD is 10 nM (inactive). Same read-out and setting: under `CC(C[N+](C)(C)C)OC(N)=O` (stereo unspecified) stands 10 nM (inactive).

For the compound `COc1ccc(Cl)cc1C(=O)NCCc1ccc(S(=O)(=O)NC(=O)NC2CCCCC2)cc1`, the remaining NAD is 10 nM (inactive). Still for that read-out and setting: under `N[C@@H](Cc1cc(I)c(Oc2cc(I)c(O)c(I)c2)c(I)c1)C(=O)O` stands 10 nM (inactive); under `CC1(C)O[C@@H]2[C@@H](CO[C@@]3(COS(N)(=O)=O)OC(C)(C)O[C@@H]23)O1`, 10 nM (inactive). On the same count and under the same terms, to `COCCOC(=O)C1=C(C)NC(C)=C(C(=O)OC(C)C)C1c1cccc([N+](=O)[O-])c1` (stereo unspecified) belongs 10 nM (inactive).

For the compound `NNC(=O)c1ccncc1`, the remaining NAD was 10 nM (inactive).

The target of a further assay is Mitogen-activated protein kinase 7 (Homo sapiens) (UniProt Q13164). Put plainly: ERK5 transactivation activators in reporter cells, primary screen, cell-based, HTS (AID 1508626;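 active = luciferase signal above three times the same-plate solvent-only control wells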;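 note: luciferase driven by Gal4-ERK5 fusion binding five Gal4 sites before minimal TATA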). Conditions: HeLa Gal4-ERK5 transactivation, 18 h, at 5 µM, stronger effect = higher value.
Mitogen-activated protein kinase 7 (Homo sapiens), sequence (Q13164 whole entry, looked up, the tested form may be a part): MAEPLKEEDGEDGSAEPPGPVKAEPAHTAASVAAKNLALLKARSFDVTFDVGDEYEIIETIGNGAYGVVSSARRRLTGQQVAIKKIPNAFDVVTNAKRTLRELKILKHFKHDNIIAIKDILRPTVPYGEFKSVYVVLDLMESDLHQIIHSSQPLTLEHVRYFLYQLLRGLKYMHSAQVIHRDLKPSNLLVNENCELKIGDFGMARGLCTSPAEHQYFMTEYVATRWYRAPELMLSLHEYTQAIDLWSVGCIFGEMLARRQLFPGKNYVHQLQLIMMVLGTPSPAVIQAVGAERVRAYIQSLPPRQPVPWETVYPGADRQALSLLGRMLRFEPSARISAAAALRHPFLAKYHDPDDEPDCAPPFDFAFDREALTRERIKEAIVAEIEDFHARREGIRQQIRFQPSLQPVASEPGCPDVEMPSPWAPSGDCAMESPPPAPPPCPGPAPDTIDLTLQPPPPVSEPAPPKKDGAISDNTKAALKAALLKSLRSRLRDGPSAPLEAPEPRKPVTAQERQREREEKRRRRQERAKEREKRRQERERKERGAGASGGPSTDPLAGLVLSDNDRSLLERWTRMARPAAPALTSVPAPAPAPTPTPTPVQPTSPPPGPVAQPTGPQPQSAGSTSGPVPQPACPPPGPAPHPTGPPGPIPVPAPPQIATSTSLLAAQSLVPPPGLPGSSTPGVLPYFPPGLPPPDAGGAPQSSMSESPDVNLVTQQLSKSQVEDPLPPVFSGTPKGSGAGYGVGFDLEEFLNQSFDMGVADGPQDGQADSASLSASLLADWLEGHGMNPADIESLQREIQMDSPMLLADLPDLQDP
For `CC12CC3CC(C)(C1)CC(N)(C3)C2`, the luciferase signal was 40 AU (inactive). `CC(=O)OCC(CCn1cnc2cnc(N)nc21)COC(C)=O`: the luciferase signal was 160 AU (inactive). The same measure, in the same setting: under `S=c1nc[nH]c2nc[nH]c12` stands 2730 AU (active).

Take `Oc1c(Cl)cc(Cl)c2cccnc12`: the luciferase signal was 48 AU (inactive). Same read-out and setting: under `CC1=NS(=O)(=O)c2cc(Cl)ccc2N1` stands 68 AU (inactive); under `OC(Cn1cncn1)(Cn1cncn1)c1ccc(F)cc1F`, 32 AU (inactive); under `NCCc1ccc(O)c(O)c1`, 44 AU (inactive) and 204 AU (active).

`CN=C(NC#N)NCCSCc1nc[nH]c1C`: the luciferase signal was 44 AU (inactive). For the compound `COc1c(N2CCNC(C)C2)c(F)cc2c(=O)c(C(=O)O)cn(C3CC3)c12` (stereo unspecified), the luciferase signal was 72 AU (inactive). The same measure, in the same setting: to `CC1COc2c(N3CCN(C)CC3)c(F)cc3c(=O)c(C(=O)O)cn1c23` (stereo unspecified) belongs 60 AU (inactive). `O=C(C1CCCCC1)N1CC(=O)N2CCc3ccccc3C2C1` (stereo unspecified): the luciferase signal was 32 AU (inactive). Regarding `CCc1cc(C(N)=S)ccn1`, the luciferase signal is 40 AU (inactive). The same measure, in the same setting: under `CC1=C(/C=C/C(C)=C/C=C/C(C)=C/C(=O)O)C(C)(C)CCC1` stands 20 AU (inactive). The same measure, in the same setting: to `CCCCNc1cc(C(=O)O)cc(S(N)(=O)=O)c1Oc1ccccc1` belongs 32 AU (inactive); to `O=c1[nH]cnc2[nH]ncc12`, 36 AU (inactive). Regarding `O=C1c2c(O)ccc(O)c2C(=O)c2c(NCCNCCO)ccc(NCCNCCO)c21`, the luciferase signal was 20 AU (inactive).

Regarding `O=C(O)c1cc(=O)c2c(OCC(O)COc3cccc4oc(C(=O)O)cc(=O)c34)cccc2o1`, the luciferase signal is 72 AU (inactive). The same measure, in the same setting: under `CC(C)C(=O)Nc1ccc([N+](=O)[O-])c(C(F)(F)F)c1` stands 76 AU (inactive). Same read-out and setting: under `CC(COc1ccccc1)N(CCCl)Cc1ccccc1` (stereo unspecified) stands 68 AU (inactive).

With `CCCc1nc2c(C)cc(-c3nc4ccccc4n3C)cc2n1Cc1ccc(-c2ccccc2C(=O)O)cc1`, the luciferase signal was 96 AU (inactive).

As to `CC(=O)CC(c1ccccc1)c1c(O)c2ccccc2oc1=O` (stereo unspecified), the luciferase signal was 136 AU (inactive). The same measure, in the same setting: to `NS(=O)(=O)c1cc2c(cc1Cl)NCNS2(=O)=O` belongs 96 AU (inactive); to `CS(=O)(=O)OCCCCOS(C)(=O)=O`, 52 AU (inactive).

Take `COc1ccccc1OCCNCC(O)COc1cccc2[nH]c3ccccc3c12` (stereo unspecified): the luciferase signal was 340 AU (inactive). Same read-out and setting: to `NNCCc1ccccc1` belongs 44 AU (inactive). Still for that read-out and setting: to `CC1Cc2ccccc2N1NC(=O)c1ccc(Cl)c(S(N)(=O)=O)c1` (stereo unspecified) belongs 56 AU (inactive). `CC(C)Cc1ccc(C(C)C(=O)O)cc1` (stereo unspecified): the luciferase signal is 24 AU (inactive).

Take `N[C@@H]1CONC1=O`: the luciferase signal is 64 AU (inactive). Turning to `CCN(Cc1ccncc1)C(=O)C(CO)c1ccccc1` (stereo unspecified), the luciferase signal is 108 AU (inactive). On the same count and under the same terms, to `CCCc1cc(=O)[nH]c(=S)[nH]1` belongs 88 AU (inactive); to `O=C(O)c1cccnc1`, 44 AU (inactive); to `CC(C[N+](C)(C)C)OC(N)=O` (stereo unspecified), 56 AU (inactive). Still for that read-out and setting: under `COc1ccc(Cl)cc1C(=O)NCCc1ccc(S(=O)(=O)NC(=O)NC2CCCCC2)cc1` stands 52 AU (inactive). Turning to `N[C@@H](Cc1cc(I)c(Oc2cc(I)c(O)c(I)c2)c(I)c1)C(=O)O`, the luciferase signal was 112 AU (inactive). The same measure, in the same setting: to `CC1(C)O[C@@H]2[C@@H](CO[C@@]3(COS(N)(=O)=O)OC(C)(C)O[C@@H]23)O1` belongs 24 AU (inactive); to `COCCOC(=O)C1=C(C)NC(C)=C(C(=O)OC(C)C)C1c1cccc([N+](=O)[O-])c1` (stereo unspecified), 48 AU (inactive); to `NNC(=O)c1ccncc1`, 36 AU (inactive).
